About 2,000 (36%) of roughly 5,500 compounds were called active. About 18% were inconclusive and are not listed. Cut-off read from the data, not from the text of the source: active = normalized growth mostly below about 0.91 (no sharp cut-off); inconclusive = no clear call, values can overlap the other calls; inactive = mostly above about 0.92. This is one part of the list.
Test: chemical genetic growth profiling, strain panel (AID 1159580);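 note: tested at 20 µM; growth read once vehicle control cultures reached saturation at 30 °C; 1 = growth at the plate median or of vehicle wells; lower values mean less growth of the strain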
Conditions: growth OD
[1] = S. cerevisiae deletion strains, locus YAL013W, strain DEP1, active compounds read low
[2] = S. cerevisiae deletion strains, locus YBR229C, strain ROT2, active compounds read low
[3] = S. cerevisiae deletion strains, locus YDL101C, strain DUN1, active compounds read low
[4] = S. cerevisiae deletion strains, locus YDL134C, strain PPH21, active compounds read low
[5] = S. cerevisiae deletion strains, locus YDR150W, strain NUM1, active compounds read low
[6] = S. cerevisiae deletion strains, locus YEL061C, strain CIN8, active compounds read low
[7] = S. cerevisiae deletion strains, locus YGR078C, strain PAC10, active compounds read low
[8] = S. cerevisiae deletion strains, locus YHR030C, strain SLT2, active compounds read low
[9] = S. cerevisiae deletion strains, locus YHR087W, strain rtc3, active compounds read low
[10] = S. cerevisiae deletion strains, locus YJR043C, strain POL32, active compounds read low
[11] = S. cerevisiae deletion strains, locus YJR075W, strain HOC1, active compounds read low
[12] = S. cerevisiae deletion strains, locus YKL190W, strain CNB1, active compounds read low
[13] = S. cerevisiae deletion strains, locus YLR039C, strain RIC1, active compounds read low
[14] = S. cerevisiae deletion strains, locus YLR058C, strain SHM2 (second series), active compounds read low
[15] = S. cerevisiae deletion strains, locus YLR085C, strain ARP6, active compounds read low
[16] = S. cerevisiae deletion strains, locus YLR262C, strain YPT6, active compounds read low
[17] = S. cerevisiae deletion strains, locus YML094W, strain GIM5, active compounds read low
[18] = S. cerevisiae deletion strains, locus YMR219W, strain ESC1, active compounds read low
[19] = S. cerevisiae deletion strains, locus YMR263W, strain SAP30, active compounds read low
[20] = S. cerevisiae deletion strains, locus YMR307W, strain GAS1, active compounds read low
[21] = S. cerevisiae deletion strains, locus YNL153C, strain GIM3, active compounds read low
[22] = S. cerevisiae deletion strains, locus YNL298W, strain CLA4 (second series), active compounds read low
[23] = S. cerevisiae deletion strains, locus YNL322C, strain KRE1, active compounds read low
[24] = S. cerevisiae deletion strains, locus YNR030W, strain Alg12, active compounds read low
[25] = S. cerevisiae deletion strains, locus YPL055C, strain LGE1, active compounds read low
[26] = S. cerevisiae deletion strains, locus YPL241C, strain CIN2, active compounds read low
[27] = S. cerevisiae deletion strains, locus YPR135W, strain CTF4, active compounds read low

Measured: normalized growth

CC(=O)C1C(=O)CC(c2ccc(Cl)cc2)CC1=O (stereo not drawn)
inactive: [17] 0.901 | [22] 0.849 | S. cerevisiae deletion strains, locus YOL006C, strain TOP1, active compounds read low 0.774 | [27] 0.718
active: [1] 0.342 | [2] 0.454 | [3] 0.425 | [4] 0.854 | [5] 0.489 | [6] 0.867 | [7] 0.463 | [8] 0.199 | [9] 0.541 | [10] 0.585 | [11] 0.444 | [12] 0.848 | [13] 0.218 | [14] 0.761 | [15] 0.529 | [16] 0.219 | [18] 0.562 | [19] 0.268 | [20] 0.218 | [21] 0.512 | [23] 0.796 | [24] 0.855 | [25] 0.211 | [26] 0.845

O=C1C=C(Cl)CC(c2ccc(C(F)(F)F)cc2)C1 (stereo not drawn)
inactive: [1] 1 | [2] 0.988 | S. cerevisiae deletion strains, locus YCL061C, strain MRC1, active compounds read low 1.01 | [3] 0.995 | [4] 1.03 | [5] 1.1 | [6] 1.03 | [7] 1.01 | [8] 0.987 | [9] 0.975 | [10] 1.01 | [11] 1.02 | [12] 0.983 | [13] 0.936 | [14] 0.986 | [15] 1.06 | [16] 0.94 | [17] 1.04 | [18] 1.01 | [19] 0.989 | [20] 1.01 | S. cerevisiae deletion strains, locus YNL128W, strain TEP1, active compounds read low 0.987 | [21] 0.992 | [22] 0.985 | [23] 0.991 | [24] 1.02 | [25] 1.14 | [26] 1.02 | [27] 1.03 | S. cerevisiae strains, strain wild type, active compounds read low 0.971
